Screening data from PubChem.
FUS suppressor = rescues growth of FUS-expressing yeast | S. cerevisiae FUS-expressing, growth rescue, OD600, 24 h | 0.24% of 390,000 active | Potency, µM (highest dose often 76.6 µM), usual class: activators;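 also: plate controls were DMSO vehicle for no effect and reference control for full effect; nearly all actives have a fitted effect of over 55% in size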
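S. cerevisiae expressing FUS from galactose induction served as the toxicity model. Growth after 24hr at 30C, read as absorbance at 600 nm, indicates suppression of toxicity; compounds dosed at several concentrations.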
Abeta rescue = compounds reversing amyloid beta toxicity in yeast; 0.063% of 410,000 active; yeast expressing A-beta42, growth rescue, OD600, 48 h; response scale: 0% DMSO, 100% iron-clioquinol control; AID 1347071; Potency, µM (doses to about 46.1 µM), most hits filed as activators; also: nearly all actives have a fitted effect of over 55% in size
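Yeast A-beta toxicity model in growth medium with pinned compounds, 48 h at 30 C; growth read as absorbance at 600 nm. Normalized to FeCl3/clioquinol equimolar mix (positive) and DMSO (negative).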
TDP43 rescue = TDP-43 toxicity inhibition in yeast; TDP-43 expressing yeast growth rescue, BacTiter-Glo, 24 h; Potency, µM (doses to about 46.1 µM), inactives show at the highest dose growth rescue (activation), actives largely listed as activators; 1.8% of 410,000 active; AID 652104; also: % of control where 0% means no effect; nearly all actives have a fitted effect of over 50% in size
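Growth rescue of TDP-43-toxic yeast measured as ATP luminescence (BacTiter-Glo). Cells grown to mid-log in raffinose, induced in galactose at OD600=0.02, exposed to compound 24 hr at 30 deg C.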
aSyn rescue = alpha-synuclein toxicity inhibition in yeast. Potency, µM (top dose mostly 46.1 µM), without a hit: at the highest dose growth rescue (activation), hits mostly activators. 0.14% of 370,000 active. Yeast expressing alpha-synuclein, growth rescue, BacTiter-Glo, 24 h. AID 652106; also: % of control where 0% means no effect; nearly all actives have a fitted effect of over 65% in size
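Screening used galactose-induced yeast with toxic alpha-synuclein levels, exposed to compound for 24 hr at 30 deg C. Cell growth, read with BacTiter-Glo luminescence, gave the measured signal.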
The depositor's hits bear a star; i = inactive; ? = inconclusive; . = not tested or not shown; [ ] = remark or other dose. Most compounds without a hit are left out; they make up all but 2.1% or so of the library. Calls follow the shape of the dose curve; as a rule, active = well fitted curve in the direction sought with a large enough effect; inconclusive = small, poorly fitted or top-dose-only effect, or another doubt; inactive = no such curve, though single readings can be large; an effect the other way counts as inactive or inconclusive. Potency is read from the fitted curve at half-maximal effect.

SMILES	FUS suppressor	Abeta rescue	TDP43 rescue	aSyn rescue
Cc1cn(C2OC(COC(=O)c3ccccc3)C(OC(=O)c3ccccc3)C2OC(=O)c2ccccc2)c(=O)[nH]c1=O (stereo unspecified)	25µM*	i	-16%	23%
CC(C)N(C(=O)[C@H]1C[C@H](CC(=O)NCc2cccc(C(F)(F)F)c2)C(=O)N2CCc3c([nH]c4ccc(Cl)cc34)[C@]12C)C(C)C	i	i	35µM*	?
CC(=O)/C(CN1CCCCC1)=N\O	i	i	-11%	4%
O=C(COc1ccccc1)Nc1nnc(-c2ccc(Cl)cc2)o1	i	?	14µM*	14µM*
CS(=O)(=O)c1ccc2nc(NC(=O)Nc3ccc(Cl)cc3)sc2c1	i	i	1%	5%
COc1ccc(-n2nc([N+](=O)[O-])c(=NCc3ccc4c(c3)OCO4)n2O)cc1	.	i	13µM*	20%
CN(C)S(=O)(=O)Oc1ccsc1C(=O)Nc1cccc(Cl)c1Cl	i	i	18µM*	9%
CC(C)Cc1ccc(CN2CCCC(NC(=O)c3cccc(-n4cnnc4)c3)C2)cc1 (stereo unspecified)	i	i	-21%	-2%
CCCCc1ccc(NC(=O)CC(C)C)cc1	i	i	11µM*	0%
CC(=O)c1ccc(N2CCN(C(=O)/C=C/c3ccc4ccccc4n3)CC2)cc1	i	i	?	10µM*
COc1ccc(CC(=O)N2CCc3cc(OC)c(OC)cc3C2)cc1	i	i	8%	2%
CC(=O)c1ccc(N(CC(=O)NC2CCCC2)C(=O)CNC(=O)c2cccs2)cc1	i	i	-13%	0%
CCCn1nc(C(=O)Nc2nc(-c3ccccn3)cs2)c2ccccc2c1=O	i	10µM*	?	-6%[1.84 µM]
Cc1ccc(Cn2nnc3c(=O)[nH]c(C(=O)NCc4ccco4)nc32)cc1	i	i	-5%	-1%
Cn1c(=O)c2nc(-c3ccccc3)c(-c3ccccc3)nc2n(C)c1=O	i	i	32µM*	-31%
COc1ccc(C)cc1NC(=O)c1c(C)oc2ncn(CC(C)C)c(=O)c12	?	i	16µM*	.
CCOc1ccc(-n2c(COc3ccccc3)nnc2SCC(=O)Nc2ccc3c(c2)OCCO3)cc1	i	.	.	.
O=C(NCCc1csc(-c2ccccc2)n1)c1c(F)cccc1Cl	i	i	13µM*	0%
COc1cc(OC)c(C(=O)Nc2ncn[nH]2)cc1OC	i	i	-17%	0%
Cc1ccnc(NC(=O)CNC(=O)c2cccs2)c1	i	i	-37%	13%
COc1ccccc1N1CCN(C(=O)c2ccc(-c3nc4ccccc4s3)o2)CC1	?	i	22µM*	1%[1.84 µM]
O=c1nc2c(-c3cccc(Br)c3)n[nH]n2c2ccccc12	i	i	-13%	0%
Fc1ccc(CNC(=S)Nc2ccc(Cl)cc2)cc1	i	i	?	0%
CNC(=O)CSc1nnc(-c2ccco2)n1-c1cccc(OC)c1	i	i	-7%	-2%
Cc1ccc(Sc2c([N+](=O)[O-])c(=O)n(C)c3ccccc23)cc1	i	i	0%	3%
SMILES	FUS suppressor	Abeta rescue	TDP43 rescue	aSyn rescue
O=C(NC1CCCC1)c1ccccc1OCc1ccccc1	i	i	20µM*	6%
O=S(=O)(c1cccc(-c2csc(-c3ccccc3)n2)c1)N1CCOCC1	i	i	-2%	8%
COC(=O)c1ccc2c(C)c(C3(O)CCCCC3)[nH]c2c1	i	i	20µM*	0%
NC(=O)[C@H](Cc1cc2ccccc2s1)NC(=O)[C@@H]1CC2(CC(c3cccc(NC(=O)[C@@H]4CCC(=O)N4)c3)=NO2)CN1C(=O)c1ccccc1 (stereo partly specified)	35µM*	i	-7%	3%
Cc1c(Cl)cccc1Nc1nc(N)nc(CSc2ncccn2)n1	i	i	28%	3%
COc1ccc(N2C(=O)CC(N3CCC(O)(c4cccc(C(F)(F)F)c4)CC3)C2=O)cc1 (stereo unspecified)	i	i	18µM*	8%
c1ccc(-c2ccc3[nH]ccc3c2)cc1	i	i	13µM*	-27%
CCn1cc(C(=O)NCc2ccco2)c(=O)c2cc(S(=O)(=O)N3CCCCCC3)ccc21	?	i	-9%	-14%
CC(C)Oc1ccc(/C(O)=C2/C(=O)C(=O)N(CCN3CCOCC3)C2c2ccccc2)cc1 (stereo unspecified)	i	i	23%	4%
Cc1cccc(OCCSc2nncn2C)c1	i	i	11%	3%
